Tests used:
Format in all cases: functional
[1] = molecular target: Solute carrier family 2, facilitated glucose transporter member 1 (Homo sapiens) (UniProt P11166); assay: ST_JUDE_LEISH: Cytotoxicity at 2uM final concentration against transgenic Leishmania Mexicana promastigotes LmGLUT1 that are glucose transport deficient and complemented with the human glucose transporter GLUT1. Activity is measured by DNA content using SYBR green in vitro
[2] = molecular target: Hexose transporter 1 (Plasmodium falciparum) (UniProt O97467); assay: ST_JUDE_LEISH: Cytotoxicity at 2uM final concentration against transgenic Leishmania Mexicana promastigotes LmPfHT that are glucose transport deficient and complemented with the Plasmodium falciparum hexose transporter. Activity is measured by DNA content using SYBR green in vitro
[3] = molecular target: Glucose transporter (Leishmania mexicana) (UniProt O61059); assay: ST_JUDE_LEISH: Cytotoxicity at 2uM final concentration against transgenic Leishmania Mexicana promastigotes LmGT2 that are glucose transport deficient and complemented with the L. Mexicana glucose transporter 2. Activity is measured by DNA content using SYBR green in vitro

Chain of Solute carrier family 2, facilitated glucose transporter member 1 (Homo sapiens) (P11166 whole entry): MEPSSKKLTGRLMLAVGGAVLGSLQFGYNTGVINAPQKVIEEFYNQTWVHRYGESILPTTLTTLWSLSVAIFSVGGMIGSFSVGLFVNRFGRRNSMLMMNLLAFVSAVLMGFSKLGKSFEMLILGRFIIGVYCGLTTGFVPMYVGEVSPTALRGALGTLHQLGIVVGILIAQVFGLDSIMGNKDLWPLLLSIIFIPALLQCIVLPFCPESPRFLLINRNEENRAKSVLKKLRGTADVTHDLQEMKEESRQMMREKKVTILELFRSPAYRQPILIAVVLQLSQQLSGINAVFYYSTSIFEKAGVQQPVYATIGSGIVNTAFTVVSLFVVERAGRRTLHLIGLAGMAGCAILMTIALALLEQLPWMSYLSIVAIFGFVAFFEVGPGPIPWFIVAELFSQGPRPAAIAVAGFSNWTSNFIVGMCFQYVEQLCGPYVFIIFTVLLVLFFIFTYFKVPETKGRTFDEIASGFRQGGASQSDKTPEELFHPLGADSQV

Row | Compound | inhibition [1] | inhibition [2] | inhibition [3]
1 | O=C(/C=C/c1ccc(Cl)c(Cl)c1)N1CCCC(CCCN2CCC(c3c[nH]c4ccccc34)CC2)C1 (stereo not given) | 4.23% | 3.51% | -0.35%
2 | N#Cc1cccc(NC(=O)Nc2ccc(-c3ccc(-c4nc5cc(C(F)(F)F)ccc5[nH]4)cc3)cc2)c1 | 3.68% | 1.32% | 4.14%
3 | O=C(NCC1CCC1)c1cnc(Nc2cccc(Cl)c2)nc1N1CCC1 | 14.5% | 12.8% | 12.4%
4 | COc1ccc(NC(=O)CCNc2cc(C)nc(NCc3cccc(C)c3)n2)cc1 | -0.09% | 0.43% | -1.14%
5 | Cc1cc(-c2cccc3c(C(=O)N4CCc5cc6nccc(N7CCN8CCC[C@H]8C7)c6cc54)cccc23)cc(C)n1 | 1.99% | -1.7% | 2.83%
